As usually defined, the inhibition is the change of the read-out against control, counted positive when it falls.

Values without a mark were called inactive. For some of these results: Entries with a potency or affinity are not part of this list. Calls of active or inactive are those of the source. Unless noted, no rule for the calls is given here.

These results are taken from PubChem BioAssay.

The nature of assay [1]: antimalarial activity against Dd2 strain (AID 2302;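 active = growth inhibition above 50% at the single 2 µM test dose, taken to imply half-maximal potency below 2 µM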;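 also: 0% = DMSO untreated growth and 100% = chloroquine plus artemisinin killed control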). The conditions noted are these: P. falciparum Dd2 in RBCs, LDH growth readout, 72 h; at 2 µM; stronger effect = higher value.
Assay [2] in a line: human hepatoma cell viability loss – ATP luminescence, cytotoxicity control for P. falciparum antimalarial project, primary screen (AID 2303;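 active = inhibition above 50%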;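 also: 0% = DMSO wells and 100% = digitonin-killed cells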). The conditions noted are these: HepG2 viability, 24-48 h, at 10 µM, stronger effect = higher value.
Assay [3] has as its target L-lactate dehydrogenase (Plasmodium falciparum (isolate CDC / Honduras)) (UniProt Q27743). Nature of the assay: PfLDH activity inhibition – cell lysate, 3D7 strain, counter-screen for P. falciparum growth inhibition project (AID 2304).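 Also: 0% = vehicle and 100% = reference inhibitor.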 The conditions noted are these: P. falciparum 3D7 crude extract, LDH APAD/NBT absorbance; at 2 µM; stronger effect = higher value.
Assay [4] can be described thus: inhibition of 3D7 malaria parasite growth – strain 3D7 (AID 2306).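 Also: 0% = DMSO wells and 100% = chloroquine plus artemisinin control wells.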 The conditions noted are these: P. falciparum 3D7 erythrocytic growth, LDH absorbance, 72 h; at 2 µM; stronger effect = higher value.
The target of assay [5] is Calcium-dependent protein kinase 1 (Plasmodium falciparum (isolate 3D7)) (UniProt P62344). The assay is described as follows: PfCDPK1 kinase inhibitors, biochemical, TCAMS library (AID 1159585; cut-off not given, nearly all actives have IC50 up to about 0.98 µM;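 also: inhibitors leave more ATP so luminescence rises with inhibition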). The conditions noted are these: recombinant PfCDPK1, Kinase-Glo ATP depletion luminescence.
In assay [6] the target is Plasmodium falciparum protein kinase 6 (PK6, PF3D7_1337100) (UniProt Q8IDW1). The assay is described as follows: PfPK6 kinase inhibitors, biochemical, TCAMS library (AID 1159586). The conditions noted are these: recombinant PfPK6, Kinase-Glo ATP depletion luminescence. On the technique in general: Kinase-Glo reads ATP consumption through a luciferase reaction.
Assay [7] has as its target Protein kinase 7 (PK7), Plasmodium falciparum 3D7 (PF3D7_0213400) (UniProt Q7YTF7). The assay is described as follows: inhibition of Plasmodium PK7 catalytic activity – biochemical, TCAMS antimalarial set, Kinase-Glo luminescence (AID 1159587). The conditions noted are these: recombinant PfPK7, Kinase-Glo ATP depletion luminescence.
Assay [8] addresses Calcium-dependent protein kinase 4 (Plasmodium falciparum (isolate 3D7)) (UniProt Q8IBS5). The assay is described as follows: PfCDPK4 kinase inhibitors, biochemical, TCAMS library (AID 1159588; cut-off not given, nearly all actives have IC50 up to about 0.91 µM). The following applies: recombinant PfCDPK4, Kinase-Glo ATP depletion luminescence.

Chain of Protein kinase 7 (PK7), Plasmodium falciparum 3D7 (PF3D7_0213400) (Q7YTF7 1-343): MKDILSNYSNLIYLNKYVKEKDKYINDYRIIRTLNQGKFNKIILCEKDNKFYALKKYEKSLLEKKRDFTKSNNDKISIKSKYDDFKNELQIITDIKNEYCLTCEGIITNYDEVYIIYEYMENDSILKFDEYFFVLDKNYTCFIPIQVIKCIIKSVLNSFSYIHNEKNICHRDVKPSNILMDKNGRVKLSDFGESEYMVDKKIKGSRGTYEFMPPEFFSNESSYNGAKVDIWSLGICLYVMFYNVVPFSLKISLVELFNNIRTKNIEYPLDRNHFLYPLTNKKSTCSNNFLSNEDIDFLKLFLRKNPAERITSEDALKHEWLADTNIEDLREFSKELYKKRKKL
Chain of Calcium-dependent protein kinase 1 (Plasmodium falciparum (isolate 3D7)) (P62344 whole entry, looked up): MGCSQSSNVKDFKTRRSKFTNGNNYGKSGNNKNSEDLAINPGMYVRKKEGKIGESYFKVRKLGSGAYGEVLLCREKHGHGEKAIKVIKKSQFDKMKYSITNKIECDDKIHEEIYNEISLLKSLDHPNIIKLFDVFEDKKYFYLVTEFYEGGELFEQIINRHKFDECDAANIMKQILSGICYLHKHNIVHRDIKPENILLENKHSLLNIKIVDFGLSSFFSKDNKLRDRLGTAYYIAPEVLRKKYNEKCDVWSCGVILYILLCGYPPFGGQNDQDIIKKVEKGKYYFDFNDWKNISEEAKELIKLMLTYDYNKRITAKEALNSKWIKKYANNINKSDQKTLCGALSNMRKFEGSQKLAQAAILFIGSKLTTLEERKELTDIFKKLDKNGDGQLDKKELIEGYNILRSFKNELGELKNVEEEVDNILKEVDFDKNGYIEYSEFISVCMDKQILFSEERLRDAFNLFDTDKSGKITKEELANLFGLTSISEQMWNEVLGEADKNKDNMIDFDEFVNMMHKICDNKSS
Chain of Calcium-dependent protein kinase 4 (Plasmodium falciparum (isolate 3D7)) (Q8IBS5 whole entry, looked up): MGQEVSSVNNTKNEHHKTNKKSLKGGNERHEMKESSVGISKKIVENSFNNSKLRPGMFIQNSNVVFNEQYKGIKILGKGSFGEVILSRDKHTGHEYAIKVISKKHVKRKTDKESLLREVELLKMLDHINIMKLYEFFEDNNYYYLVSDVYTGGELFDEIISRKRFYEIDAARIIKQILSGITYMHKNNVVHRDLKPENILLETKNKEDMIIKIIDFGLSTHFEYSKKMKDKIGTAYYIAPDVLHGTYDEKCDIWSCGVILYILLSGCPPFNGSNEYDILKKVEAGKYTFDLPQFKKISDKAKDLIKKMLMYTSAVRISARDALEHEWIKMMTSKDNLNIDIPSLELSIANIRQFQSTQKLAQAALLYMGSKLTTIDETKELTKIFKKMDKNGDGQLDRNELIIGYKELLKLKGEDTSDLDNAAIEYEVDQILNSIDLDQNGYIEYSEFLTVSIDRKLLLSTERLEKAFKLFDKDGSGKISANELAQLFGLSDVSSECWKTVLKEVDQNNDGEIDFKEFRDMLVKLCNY
Chain of L-lactate dehydrogenase (Plasmodium falciparum (isolate CDC / Honduras)) (Q27743 whole entry, looked up): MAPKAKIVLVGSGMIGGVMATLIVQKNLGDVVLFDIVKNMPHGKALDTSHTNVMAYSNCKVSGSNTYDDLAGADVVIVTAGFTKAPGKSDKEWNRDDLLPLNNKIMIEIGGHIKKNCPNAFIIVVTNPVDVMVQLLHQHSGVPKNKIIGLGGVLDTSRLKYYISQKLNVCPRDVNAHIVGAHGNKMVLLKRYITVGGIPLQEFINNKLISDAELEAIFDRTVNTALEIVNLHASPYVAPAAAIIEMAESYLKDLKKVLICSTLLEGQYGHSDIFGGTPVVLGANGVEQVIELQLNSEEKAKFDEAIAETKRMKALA
Chain of Plasmodium falciparum protein kinase 6 (PK6, PF3D7_1337100) (Q8IDW1 1-305): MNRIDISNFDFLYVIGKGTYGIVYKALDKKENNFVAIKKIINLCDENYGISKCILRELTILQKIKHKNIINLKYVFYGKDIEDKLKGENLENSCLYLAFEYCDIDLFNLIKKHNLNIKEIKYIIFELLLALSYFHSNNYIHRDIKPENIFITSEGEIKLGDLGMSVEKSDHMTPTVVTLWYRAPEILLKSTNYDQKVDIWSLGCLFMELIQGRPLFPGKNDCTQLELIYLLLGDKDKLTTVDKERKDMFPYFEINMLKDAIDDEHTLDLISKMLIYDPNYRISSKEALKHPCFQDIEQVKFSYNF

`CC1CCN(C(=O)[C@H](Cc2c[nH]c3ccccc23)NS(=O)(=O)c2ccc(Cl)cc2)CC1`: the growth inhibition is 99% (active) in assay [1] and 100% (active) in assay [4]. In addition, the inhibition in assay [2] is -6%; in assay [3], 0%. In addition, the outcome in assay [5], in assay [6], in assay [7] and in assay [8] was inactive.
For `Cc1cccc(NC(=O)Nc2cccc(-c3ccc(-c4nc5ccc(C(F)(F)F)cc5[nH]4)cc3)c2)c1`, the growth inhibition in assay [1] is 94% (active); in assay [4], 101% (active). Besides, the results for the inhibition in assay [2] and in assay [3] were 44% and -1%, respectively. The outcome in assay [5], in assay [6], in assay [7] and in assay [8] was inactive.
Regarding `COc1ccc2nc(C)cc(NN=Cc3ccc(Cl)cc3)c2c1`, the growth inhibition in assay [1] and in assay [4] was 100% (active) throughout. The inhibition is 2% in assay [2] and 3% in assay [3]. In addition, the outcome in assay [5], in assay [6], in assay [7] and in assay [8] was inactive.
As to `CCCCCCCc1c(C)[nH]c2cccc(OC)c2c1=O`, the growth inhibition in assay [1] is 47%; in assay [4], 95% (active). Further, the inhibition in assay [2] was 43%; in assay [3], 0%. In addition, the outcome in assay [5], in assay [6], in assay [7] and in assay [8] was inactive.
For `O=C(Nc1cccc(-c2cccc(-c3nc4ccc(C(F)(F)F)cc4[nH]3)c2)c1)c1cccnc1`, the growth inhibition was 70% (active) in assay [1] and 100% (active) in assay [4]. Further, the inhibition in assay [2] was 57% (active); in assay [3], -6%. Also, the result in assay [5], in assay [6], in assay [7] and in assay [8] was inactive.
As for `O=C(Nc1cc(Cl)ccc1O)c1cnn2c(C(F)(F)F)cc(-c3cccs3)nc12`, the growth inhibition in assay [1] was 74% (active); in assay [4] it was 100% (active). Also, the inhibition in assay [2] is 8%; in assay [3], 1%. Moreover, the outcome in assay [5], in assay [6], in assay [7] and in assay [8] was inactive.
As to `Cc1ccc(C(=O)NC2CCN(CCNC(=O)Nc3cc(C)nc4ccccc34)CC2)cc1`, the growth inhibition in assay [1] was 76% (active); in assay [4], 98% (active). Besides, the inhibition was -12% in assay [2] and -8% in assay [3]. The result in assay [5], in assay [6], in assay [7] and in assay [8] was inactive.
Take `O=S(=O)(NCCN1CCCC1)c1ccc(-c2cccc(CNC3Cc4ccccc4C3)c2)cc1`: the growth inhibition in assay [1] is 57% (active); in assay [4], 99% (active). Also, the inhibition in assay [2] was 55% (active); in assay [3], -6%. In addition, the outcome in assay [5], in assay [6], in assay [7] and in assay [8] was inactive.
As to `COc1cc2c(cc1OCCN1CCC(N)CC1)N(C(=O)/C=C/c1ccccc1Cl)CC2`, the growth inhibition is 18% in assay [1] and 91% (active) in assay [4]. For the same compound, the inhibition in assay [2] was 19%; in assay [3], -7%. The outcome in assay [5], in assay [6], in assay [7] and in assay [8] was inactive.
`Cc1[nH]c(C)c(-c2ccc(-c3ccccc3)nc2)c(=O)c1Br`: the growth inhibition in assay [1] is 95% (active); in assay [4], 96% (active). Besides, the inhibition in assay [2] was -3%; in assay [3], -1%. The outcome in assay [5], in assay [6], in assay [7] and in assay [8] was inactive.
As to `Cc1cccc2[nH]c(-c3ccc(-c4ccc(CN5CCC(C(N)=O)CC5)cc4)cc3)nc12`, the values for the growth inhibition in assay [1] and in assay [4] were 32% and 91% (active), respectively. Moreover, the inhibition in assay [2] was 8%; in assay [3], 1%. For the same compound, the result in assay [5], in assay [6], in assay [7] and in assay [8] was inactive.
Regarding `CC(C)NCc1ccc(-c2ccc(-c3nc4ccc(F)cc4[nH]3)cc2)cc1`, the growth inhibition in assay [1] was 100% (active); in assay [4], 101% (active). Also, the inhibition in assay [2] was 14%; in assay [3] it was -5%. Moreover, the outcome in assay [5], in assay [6], in assay [7] and in assay [8] was inactive.
For the compound `CC(=O)c1sc2ccccc2c1O`, the growth inhibition was -2% in assay [1] and 91% (active) in assay [4]. Further, the inhibition in assay [2] was 14%; in assay [3] it was 6%. For the same compound, the outcome in assay [5], in assay [6], in assay [7] and in assay [8] was inactive.
In the case of `COC(=O)c1cc(C(O)CNC(C)CCc2cccc(F)c2)ccc1O` (stereo not given), the results for the growth inhibition in assay [1] and in assay [4] were 77% (active) and 94% (active), respectively. In addition, the inhibition in assay [2] is 38%; in assay [3], -2%. Besides, the result in assay [5], in assay [6], in assay [7] and in assay [8] was inactive.
Consider `c1ccc(CCNCc2ccc(-c3ccc(CNC4CCN(Cc5ccccc5)CC4)cc3)nc2)cc1`, for which the results for the growth inhibition in assay [1] and in assay [4] were 99% (active) and 101% (active), respectively. Also, the inhibition in assay [2] was 34%; in assay [3], -1%. Moreover, the outcome in assay [5], in assay [6], in assay [7] and in assay [8] was inactive.
`CN(CCCCCNC(=O)/C=C/c1ccc(Cl)c(Cl)c1)CCCCc1c[nH]c2ccccc12`: the values for the growth inhibition in assay [1] and in assay [4] were 15% and 90% (active), respectively. The inhibition in assay [2] is 17%; in assay [3], 2%. Besides, the result in assay [5], in assay [6], in assay [7] and in assay [8] was inactive.
As to `Cc1cc2ccc(-c3cccc(CN)c3)cc2nc1N`, the growth inhibition is 1% in assay [1] and 100% (active) in assay [4]. In addition, the inhibition in assay [2] was -4%; in assay [3], -6%. Further, the outcome in assay [5], in assay [6], in assay [7] and in assay [8] was inactive.
Turning to `O=C(O)c1ccc2nc(-c3ccccn3)c(-c3ccccn3)nc2c1`, the figures for the growth inhibition in assay [1] and in assay [4] were 18% and 97% (active), respectively. Besides, the inhibition is 3% in assay [2] and 4% in assay [3]. In addition, the result in assay [5], in assay [6], in assay [7] and in assay [8] was inactive.
As to `COc1ccc(Nc2ncc3c(-c4cccc(NC(=O)Cc5ccncc5)c4)c[nH]c3n2)cc1OC`, the growth inhibition in assay [1] is 87% (active); in assay [4], 99% (active). Besides, the inhibition in assay [2] is 23%; in assay [3] it was 1%. Besides, the result in assay [5], in assay [6], in assay [7] and in assay [8] was inactive.
In the case of `O=C(Cc1n[nH]c(=O)c2ccccc12)Nc1cccc(C(=O)Nc2cccc(C(F)(F)F)c2)c1`, the growth inhibition in assay [1] is 90% (active); in assay [4] it was 97% (active). In addition, the inhibition in assay [2] was 0%; in assay [3] it was -6%. The outcome in assay [5], in assay [6], in assay [7] and in assay [8] was inactive.
